Drawing on PubChem BioAssay (EPA / NIEHS), this text covers AC50 and outcome for three compounds.

Experiment [1] concerns the target Bile acid receptor (Homo sapiens) (UniProt Q96RI1). Description: ATG_IR1_CIS: Attagene CIS-FACTORIAL HepG2 Assay for human Nuclear Receptor Subfamily 1 Group H Member 4 (NR1H4), IR1 submotif (AID 2282946). To be noted: IR1 reporter transcription, actives raise or lower the signal. The method in brief:
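HepG2 cells transiently transfected with multiplexed cis-element reporter units read endogenous transcription factor activity. After 24 h compound exposure, reporter mRNA was quantified by RT-PCR, fluorescent labelling, HpaI digestion and capillary electrophoresis; bidirectional fitting versus DMSO baseline.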

Experiment [2] can be described thus: ATG_GRE_CIS: Attagene CIS-FACTORIAL HepG2 Assay for human Glucocorticoid Response Elements (GRE) (AID 2282947). To be noted: HepG2 GRE cis-reporter, Attagene multiplex mRNA; actives raise or lower the signal. The essentials:
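Reporter transcripts read by RT-PCR with capillary electrophoresis fluorescence after a 24 h chemical exposure of HepG2 cells transiently transfected with multiple cis-element reporter units. Gain or loss fitted against DMSO.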

Experiment [3] is described as follows: ATG_ISRE_CIS: Attagene CIS-FACTORIAL HepG2 Assay for human Interferon Regulatory Factor 1 (IRF1) binding to an Interferon-Stimulated Response Element (ISRE) (AID 2282948). To be noted: HepG2 ISRE cis-reporter (Attagene), mRNA transcription readout; actives raise or lower the signal. The method in brief:
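Endogenous transcription factor activity read as reporter transcript abundance via RT-PCR and capillary electrophoresis. HepG2 cells transiently transfected, 24 h chemical exposure. Gain or loss fitted against DMSO baseline.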

Experiment [4] can be described thus: ATG_M_32_CIS: Attagene CIS-FACTORIAL HepG2 Assay for M32 Transcription Factor (Internal Marker) (AID 2282949).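 Further: background control marker of the multiplexed CIS panel rather than a real target.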 To be noted: HepG2 Attagene cis-factorial M32 reporter, mRNA; actives raise or lower the signal. The method in brief:
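HepG2 transfectants (cis-regulated reporter transcription units) dosed 24 h. Reporter mRNA by RT-PCR plus CE, analysed as gain or loss relative to DMSO.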

A short description of experiment [5]: ATG_M_06_CIS: Attagene CIS-FACTORIAL HepG2 Assay for M06 Transcription Factor (Internal Marker) (AID 2282950). To be noted: HepG2 Attagene CIS-FACTORIAL M06 internal marker reporter; actives raise or lower the signal. The essentials:
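Measured 24 h post-dosing in transiently transfected HepG2 cells, this internal-marker endpoint reports reporter mRNA via RT-PCR with fluorescent primer extension and capillary electrophoresis. DMSO served as negative control and baseline for bidirectional fitting.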

Experiment [6] deals with Hypoxia-inducible factor 1-alpha (Homo sapiens) (UniProt Q16665). Put plainly: ATG_HIF1a_CIS: Attagene CIS-FACTORIAL HepG2 Assay for human Hypoxia Inducible Factor 1 (HIF1A) (AID 2282951). To be noted: HepG2 Attagene cis-factorial HIF1a reporter transcription; actives raise or lower the signal. The method in brief: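 Dosed 24 h, transfected HepG2 cells yielded total RNA whose reporter transcripts were RT-PCR-amplified and sized by capillary electrophoresis using fluorescent labelling; DMSO defined baseline, with gain and loss of signal both fitted.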
Sequence of Hypoxia-inducible factor 1-alpha (Homo sapiens) (Q16665 whole entry, looked up): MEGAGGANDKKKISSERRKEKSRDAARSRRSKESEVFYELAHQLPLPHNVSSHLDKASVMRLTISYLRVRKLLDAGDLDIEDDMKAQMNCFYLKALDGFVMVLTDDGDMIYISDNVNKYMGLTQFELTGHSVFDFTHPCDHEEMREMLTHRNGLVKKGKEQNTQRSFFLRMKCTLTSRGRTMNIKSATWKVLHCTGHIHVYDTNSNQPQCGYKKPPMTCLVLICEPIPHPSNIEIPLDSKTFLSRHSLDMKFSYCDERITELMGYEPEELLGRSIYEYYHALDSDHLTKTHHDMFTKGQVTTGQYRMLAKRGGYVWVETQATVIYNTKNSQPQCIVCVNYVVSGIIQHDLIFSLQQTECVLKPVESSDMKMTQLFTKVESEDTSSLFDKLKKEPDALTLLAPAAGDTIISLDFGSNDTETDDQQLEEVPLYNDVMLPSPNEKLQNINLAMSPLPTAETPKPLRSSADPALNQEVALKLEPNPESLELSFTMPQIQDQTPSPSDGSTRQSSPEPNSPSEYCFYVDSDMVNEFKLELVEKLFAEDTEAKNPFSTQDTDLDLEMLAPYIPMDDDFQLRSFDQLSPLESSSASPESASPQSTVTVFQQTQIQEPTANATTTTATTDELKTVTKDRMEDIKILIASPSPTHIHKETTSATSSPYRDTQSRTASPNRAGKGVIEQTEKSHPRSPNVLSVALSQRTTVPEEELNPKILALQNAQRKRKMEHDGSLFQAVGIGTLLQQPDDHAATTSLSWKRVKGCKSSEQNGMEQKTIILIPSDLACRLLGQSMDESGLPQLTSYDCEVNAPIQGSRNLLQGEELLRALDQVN

Experiment [7] concerns the target Hepatocyte nuclear factor 6 (Homo sapiens) (UniProt Q9UBC0). Put plainly: ATG_HNF6_CIS: Attagene CIS-FACTORIAL HepG2 Assay for human Hepatocyte Nuclear Factor 6 (HNF6) (AID 2282952). To be noted: HepG2 Attagene cis-factorial HNF6 reporter transcription; actives raise or lower the signal. The method in brief: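 First, HepG2 cells were transfected with the multiplexed cis reporter library and dosed with chemical for 24 h. Next, RNA was reverse-transcribed, PCR-amplified and fluorescently labelled. Finally, HpaI-digested fragments were read by capillary electrophoresis.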

Experiment [8] deals with Heat shock factor protein 1 (Homo sapiens) (UniProt Q00613). Put plainly: ATG_HSE_CIS: Attagene CIS-FACTORIAL HepG2 Assay for human Heat Shock Transcription Factor 1 (HSE) (AID 2282953). To be noted: HepG2 HSE cis-reporter, Attagene RNA transcription; actives raise or lower the signal. The method in brief:
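Reporter mRNA induction in HepG2 is measured 24 h after dosing, using transiently transfected multiplexed cis-regulated reporter units. Signal comes from capillary electrophoresis of labelled RT-PCR products, with DMSO as negative control.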

Experiment [9] in a line: ATG_MRE_CIS: Attagene CIS-FACTORIAL HepG2 Assay for human Metal Responsive Element (MRE) (AID 2282954). To be noted: HepG2 MRE cis-reporter transcription, Attagene multiplex; actives raise or lower the signal. The essentials:
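Endogenous MRE-dependent transcription read as reporter mRNA in transiently transfected human HepG2 cells at 24 h. RNA reverse-transcribed, PCR-amplified, labelled and resolved by capillary electrophoresis; gain or loss relative to DMSO.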

The nature of experiment [10]: ATG_PBREM_CIS: Attagene CIS-FACTORIAL HepG2 Assay for human Phenobarbital-responsive Enhancer Module (PBREM) (AID 2282955). To be noted: HepG2 PBREM cis-reporter, Attagene multiplexed transcription; actives raise or lower the signal. The method in brief: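 Transfected liver-derived HepG2 cells exposed 24 h; PBREM reporter transcript quantified via RT-PCR and capillary electrophoresis, with activity in either direction referenced to DMSO.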

A short description of experiment [11]: ATG_PXRE_CIS: Attagene CIS-FACTORIAL HepG2 Assay for human Pregnane X Receptor Element (PXRE) (AID 2282957). To be noted: HepG2 Attagene CIS-FACTORIAL PXRE reporter, mRNA; actives raise or lower the signal. The essentials:
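After a 24 h chemical incubation, total RNA from transfected HepG2 cells was reverse-transcribed and reporter cDNA amplified, FAM-labeled, HpaI-digested and sized by capillary electrophoresis. DMSO served as baseline for bidirectional curve fitting.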

Experiment [12] in a line: ATG_RORE_CIS: Attagene CIS-FACTORIAL HepG2 Assay for human RAR-related Orphan Receptor Element (RORE) (AID 2282959). To be noted: HepG2 Attagene cis-factorial RORE reporter, mRNA; actives raise or lower the signal. The essentials:
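Transiently transfected HepG2 reporter cells were treated 24 h. Reporter transcripts were detected by RT-PCR and capillary electrophoresis, with bidirectional fitting against DMSO.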

Experiment [13] is described as follows: ATG_Sox_CIS: Attagene CIS-FACTORIAL HepG2 Assay for human SRY-box transcription factor (SOX) (AID 2282960). To be noted: HepG2 Attagene cis-factorial SOX reporter, mRNA; actives raise or lower the signal. The essentials: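 Gain- or loss-of-signal endpoint, fitted bidirectionally with DMSO as negative control. Based on reporter mRNA from transfected HepG2 cells harvested 24 h post-treatment and quantified via RT-PCR and capillary electrophoresis.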

Experiment [14] addresses Transcription factor Sp1 (Homo sapiens) (UniProt P08047). Description: ATG_Sp1_CIS: Attagene CIS-FACTORIAL HepG2 Assay for human Specificity Protein 1 (Sp1) (AID 2282961). To be noted: HepG2 Sp1 cis-reporter transcription, actives raise or lower the signal. The essentials:
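Endpoint reflects endogenous Sp1 transcriptional activity, not an exogenous fusion protein: HepG2 cells with transfected cis-regulated reporters, 24 h dosing, RT-PCR/capillary electrophoresis mRNA read-out, DMSO-normalised bidirectional fit.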

The nature of experiment [15]: ATG_SREBP_CIS: Attagene CIS-FACTORIAL HepG2 Assay for human Sterol Regulatory Element Binding (SREBP) (AID 2282962). To be noted: HepG2 Attagene cis-factorial SREBP reporter, mRNA; actives raise or lower the signal. The essentials:
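Endogenous SREBP activity read as cis-element-driven reporter transcript in transiently transfected HepG2, 24 h post-dosing; quantified via RT-PCR plus capillary electrophoresis of fluorescent fragments. Gain or loss of signal fitted relative to DMSO baseline.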

Experiment [16] is described as follows: ATG_TA_CIS: Attagene CIS-FACTORIAL HepG2 Assay for human TA Basal Promoter (AID 2282964). To be noted: HepG2 Attagene CIS-factorial TA basal promoter reporter; actives raise or lower the signal. The essentials: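 Cis-factorial format in HepG2: reporters report endogenous factors, not chimeric Gal4 fusions. After 24 h treatment, reporter transcripts were measured by RT-PCR-capillary electrophoresis fluorescence, analysed bidirectionally versus DMSO.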

Experiment [17] can be described thus: ATG_TCF_b_cat_CIS: Attagene CIS-FACTORIAL HepG2 Assay for human T-Cell-Factor with beta-catenin (TCF/b-cat) (AID 2282965). To be noted: HepG2 TCF/beta-catenin cis-reporter transcription, actives raise or lower the signal. The essentials:
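Endogenous TCF/LEF activity read as reporter transcript level via RT-PCR and capillary electrophoresis fluorescence in transfected HepG2, 24 h exposure; gain or loss of signal fitted against DMSO controls.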

Experiment [18] addresses Signal transducer and activator of transcription 3 (Homo sapiens) (UniProt P40763). Description: ATG_STAT3_CIS: Attagene CIS-FACTORIAL HepG2 Assay for human Signal Transducer and Activator of Transcription 3 (STAT3) (AID 2282963). To be noted: HepG2, Attagene cis-factorial STAT3 reporter transcription; actives raise or lower the signal. The method in brief:
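Readout is reporter transcript quantified by RT-PCR and capillary electrophoresis, with 6-FAM primer extension and HpaI digestion. Total RNA is taken 24 h after dosing transiently transfected HepG2 carrying cis-regulated reporter units. Bidirectional fit against DMSO.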

Experiment [19] addresses Paired box protein Pax-6 (Homo sapiens) (UniProt P26367). Description: ATG_Pax6_CIS: Attagene CIS-FACTORIAL HepG2 Assay for human Paired Box 6 (PAX6) (AID 2282956). To be noted: HepG2 CIS-FACTORIAL PAX6 reporter transcription, RNA readout; actives raise or lower the signal. The method in brief:
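Read-out is reporter transcript level, measured by RT-PCR with fluorescent primer extension and capillary electrophoresis after 24 h dosing of transfected HepG2 cells. Activity in either direction fitted relative to DMSO control.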

Experiment [20] in a line: ATG_PPRE_CIS: Attagene CIS-FACTORIAL HepG2 Assay for human Peroxisome Proliferator-activated Response Element (PPRE) (AID 2282958). To be noted: HepG2 PPRE cis-element reporter, Attagene transcription factor profiling; actives raise or lower the signal. The method in brief:
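Measured endpoint: PPRE-controlled reporter mRNA, detected by RT-PCR and capillary electrophoresis fluorescence, from transiently transfected HepG2 cells 24 h after dosing. Curves fitted in both directions using DMSO baseline.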

The structures appear in SMILES notation. The source made the active and inactive calls. How the source made its calls: active means hit-call score of the fitted dose curve at least 0.9, where 1 is the maximum; inactive means score below 0.9.

Sequence of Transcription factor Sp1 (Homo sapiens) (P08047 whole entry, looked up, the tested form may be a part): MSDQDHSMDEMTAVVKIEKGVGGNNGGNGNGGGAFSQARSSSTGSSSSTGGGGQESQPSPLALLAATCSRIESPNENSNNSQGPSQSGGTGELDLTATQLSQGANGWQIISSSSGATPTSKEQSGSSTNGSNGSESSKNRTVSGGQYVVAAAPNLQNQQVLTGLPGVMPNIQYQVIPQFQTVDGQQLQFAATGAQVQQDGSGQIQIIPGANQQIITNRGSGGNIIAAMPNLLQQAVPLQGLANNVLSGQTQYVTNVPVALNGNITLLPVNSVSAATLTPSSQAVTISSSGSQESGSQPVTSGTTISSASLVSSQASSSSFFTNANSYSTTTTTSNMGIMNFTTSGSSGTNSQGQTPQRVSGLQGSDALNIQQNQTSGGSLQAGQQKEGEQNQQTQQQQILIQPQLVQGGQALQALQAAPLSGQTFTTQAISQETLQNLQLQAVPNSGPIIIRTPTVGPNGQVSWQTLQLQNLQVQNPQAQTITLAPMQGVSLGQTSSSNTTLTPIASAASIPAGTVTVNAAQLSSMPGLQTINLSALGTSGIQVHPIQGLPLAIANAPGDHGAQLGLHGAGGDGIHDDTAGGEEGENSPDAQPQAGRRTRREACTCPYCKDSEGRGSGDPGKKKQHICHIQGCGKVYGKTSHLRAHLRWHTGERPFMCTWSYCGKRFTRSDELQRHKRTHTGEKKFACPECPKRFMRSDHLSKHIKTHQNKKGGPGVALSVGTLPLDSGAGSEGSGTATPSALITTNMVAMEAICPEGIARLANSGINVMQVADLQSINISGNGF
Sequence of Hepatocyte nuclear factor 6 (Homo sapiens) (Q9UBC0 whole entry, looked up, the tested form may be a part): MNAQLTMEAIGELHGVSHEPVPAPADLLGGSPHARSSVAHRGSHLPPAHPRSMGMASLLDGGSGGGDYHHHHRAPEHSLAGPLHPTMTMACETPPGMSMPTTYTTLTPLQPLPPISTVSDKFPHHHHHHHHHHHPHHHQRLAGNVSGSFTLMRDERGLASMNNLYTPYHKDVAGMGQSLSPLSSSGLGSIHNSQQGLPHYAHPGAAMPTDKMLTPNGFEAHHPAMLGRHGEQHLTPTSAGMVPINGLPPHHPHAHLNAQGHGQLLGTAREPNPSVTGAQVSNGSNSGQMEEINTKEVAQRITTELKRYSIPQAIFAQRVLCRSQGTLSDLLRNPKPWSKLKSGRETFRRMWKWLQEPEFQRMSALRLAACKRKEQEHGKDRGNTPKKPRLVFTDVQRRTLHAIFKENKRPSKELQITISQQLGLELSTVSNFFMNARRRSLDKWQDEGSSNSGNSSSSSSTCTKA
Sequence of Bile acid receptor (Homo sapiens) (Q96RI1 whole entry, looked up): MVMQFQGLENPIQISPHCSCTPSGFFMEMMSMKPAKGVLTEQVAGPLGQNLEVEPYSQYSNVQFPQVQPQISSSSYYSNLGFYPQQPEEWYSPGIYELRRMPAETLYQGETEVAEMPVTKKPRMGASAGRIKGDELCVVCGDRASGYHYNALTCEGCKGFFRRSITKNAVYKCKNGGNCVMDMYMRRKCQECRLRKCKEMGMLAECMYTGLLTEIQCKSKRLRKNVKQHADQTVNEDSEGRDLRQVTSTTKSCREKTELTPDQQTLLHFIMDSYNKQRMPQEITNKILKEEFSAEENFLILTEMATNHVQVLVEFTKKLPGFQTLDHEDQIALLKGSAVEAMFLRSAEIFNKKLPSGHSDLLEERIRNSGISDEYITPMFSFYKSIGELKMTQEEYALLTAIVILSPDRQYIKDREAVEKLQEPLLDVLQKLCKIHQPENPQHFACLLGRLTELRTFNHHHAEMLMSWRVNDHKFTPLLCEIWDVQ
Sequence of Heat shock factor protein 1 (Homo sapiens) (Q00613 whole entry, looked up): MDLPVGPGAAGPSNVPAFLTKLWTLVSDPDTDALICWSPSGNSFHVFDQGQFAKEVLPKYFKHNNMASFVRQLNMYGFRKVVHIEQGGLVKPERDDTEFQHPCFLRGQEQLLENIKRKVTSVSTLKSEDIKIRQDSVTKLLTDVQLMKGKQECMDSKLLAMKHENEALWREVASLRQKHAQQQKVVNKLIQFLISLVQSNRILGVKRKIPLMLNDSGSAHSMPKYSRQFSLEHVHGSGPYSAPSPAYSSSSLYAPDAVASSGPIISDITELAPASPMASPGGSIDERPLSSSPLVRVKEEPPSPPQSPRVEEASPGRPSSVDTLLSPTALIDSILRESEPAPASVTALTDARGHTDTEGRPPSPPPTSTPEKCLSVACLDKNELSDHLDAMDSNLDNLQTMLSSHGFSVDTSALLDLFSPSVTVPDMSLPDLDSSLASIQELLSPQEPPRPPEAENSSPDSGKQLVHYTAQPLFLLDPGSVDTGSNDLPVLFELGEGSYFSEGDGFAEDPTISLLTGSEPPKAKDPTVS
Sequence of Signal transducer and activator of transcription 3 (Homo sapiens) (P40763 whole entry, looked up): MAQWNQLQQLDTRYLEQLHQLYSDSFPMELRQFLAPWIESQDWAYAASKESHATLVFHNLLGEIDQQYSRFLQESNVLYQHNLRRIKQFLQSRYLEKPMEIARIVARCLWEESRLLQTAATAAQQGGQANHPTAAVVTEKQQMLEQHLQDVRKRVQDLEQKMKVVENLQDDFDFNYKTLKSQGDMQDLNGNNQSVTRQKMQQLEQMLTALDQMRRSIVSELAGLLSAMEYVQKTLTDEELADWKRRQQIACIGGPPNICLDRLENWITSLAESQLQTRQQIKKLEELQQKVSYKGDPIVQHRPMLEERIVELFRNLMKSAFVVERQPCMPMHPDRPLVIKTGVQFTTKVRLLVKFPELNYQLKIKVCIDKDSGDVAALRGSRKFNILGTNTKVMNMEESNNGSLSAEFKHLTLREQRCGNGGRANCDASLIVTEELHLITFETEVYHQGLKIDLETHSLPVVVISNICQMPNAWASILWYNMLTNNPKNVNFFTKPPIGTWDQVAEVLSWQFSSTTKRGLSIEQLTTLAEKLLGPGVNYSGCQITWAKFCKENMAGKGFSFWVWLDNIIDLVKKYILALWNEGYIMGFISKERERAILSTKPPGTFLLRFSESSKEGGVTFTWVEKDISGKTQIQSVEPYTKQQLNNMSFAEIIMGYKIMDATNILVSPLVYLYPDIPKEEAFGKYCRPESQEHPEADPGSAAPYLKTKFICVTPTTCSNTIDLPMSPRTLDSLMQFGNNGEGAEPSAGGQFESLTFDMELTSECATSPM
Sequence of Paired box protein Pax-6 (Homo sapiens) (P26367 whole entry, looked up): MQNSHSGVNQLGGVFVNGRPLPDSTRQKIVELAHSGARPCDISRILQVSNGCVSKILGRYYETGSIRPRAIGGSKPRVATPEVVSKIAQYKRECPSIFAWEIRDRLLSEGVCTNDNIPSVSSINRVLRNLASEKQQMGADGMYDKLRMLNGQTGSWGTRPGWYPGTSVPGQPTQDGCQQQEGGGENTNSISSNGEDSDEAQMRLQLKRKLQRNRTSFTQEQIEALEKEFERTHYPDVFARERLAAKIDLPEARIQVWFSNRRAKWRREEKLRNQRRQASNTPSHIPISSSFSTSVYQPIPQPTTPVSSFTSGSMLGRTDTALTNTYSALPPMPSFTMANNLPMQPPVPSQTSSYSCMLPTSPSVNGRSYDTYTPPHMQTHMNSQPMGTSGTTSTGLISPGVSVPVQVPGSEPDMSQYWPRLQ

As usually defined, the AC50 is the concentration at which the activity in the assay is half-maximal. As to `CCC[CH2][Sn]([Cl])([CH2]CCC)[CH2]CCC`, the AC50 in [1] was 13.8 nM (active); in experiment [3], 611 nM (active); in experiment [8], 667 nM (active); in [9] it was 778 nM (active); in experiment [14] it was 412 nM (active); in experiment [16], 698 nM (active). Moreover, the AC50 in experiment [17] was 591 nM (active). The call in [2], in [4], in experiment [5], in experiment [6], in [7] and in [10] was inactive. The outcome in [11], in [12], in experiment [13] and in experiment [15] was inactive.

Turning to `Nc1ccc([N+](=O)[O-])cc1`, the outcome in experiment [1], in experiment [2], in experiment [3], in experiment [4], in experiment [5] and in experiment [6] was inactive. The compound was classed as inactive in [7], in experiment [8], in [9], in experiment [10], in [11] and in [12]. Further, the outcome in [13], in experiment [14], in experiment [15], in experiment [18], in experiment [16] and in experiment [17] was inactive.

Regarding `ClCCOCCCl`, the outcome in experiment [1], in [2], in [3], in experiment [4], in experiment [6] and in experiment [7] was inactive. Besides, the result in experiment [8], in experiment [9], in experiment [19], in experiment [11], in experiment [20] and in experiment [12] was inactive. For the same compound, the compound was called inactive in [13], in [14], in experiment [15], in experiment [16] and in experiment [17].
